How the values were obtained:
Assay in all cases: PBM binding z-score (relative to random genomic background probes); higher = stronger binding; sequences stand for … in GC…GCGATTGACAGCGTAGAATGAAGG
[1] = system: PPARg:RXRa DBDmut IVT, anti-RXR (DBD mutation: RXRa K156A/R161A, NR concentration 270 nM, RXRa partner concentration 90 nM)
Summary of the method: (§1)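 The probes on custom Agilent 4×180K protein-binding microarrays were double-stranded, with 34-nt variable regions bearing direct-repeat seeds, single-nucleotide variants, half-site ablations and random human genomic background sequences. Incubation lasted 1 h with ligand-free nuclear receptor dimers in PBS pH 7.4, 2% milk, 0.02% Triton X-100, 1 mM DTT, 0.2 mg/mL BSA and 0.4 mg/ml salmon testes DNA. Antibodies against each partner (one per run) detected bound dimers, and fluorescence scans were regression-normalized. Binding z-scores take the random background probes as reference.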

[2] = system: PPARg:RXRa IVT, anti-PPARg (NR concentration 270 nM, RXRa partner concentration 90 nM)
Summary of the method: as §1

[3] = system: PPARg DBDmut:RXRa IVT, anti-PPARg (DBD mutation: PPARg1 K132A/R137A, NR concentration 270 nM, RXRa partner concentration 90 nM)
Summary of the method: as §1

[4] = system: PPARg DBDmut IVT, anti-PPARg (DBD mutation: PPARg1 K132A/R137A, NR concentration 270 nM)
Summary of the method: as §1

[5] = system: PPARg homodimer (NR concentration 180 nM)
Summary of the method: as §1

[6] = system: PXR:RXRa (NR concentration 270 nM, RXRa partner concentration 90 nM)
Summary of the method: as §1

[7] = system: PXR homodimer (NR concentration 270 nM)
Summary of the method: as §1

[8] = system: RARa:RXR (NR concentration 270 nM, RXRa partner concentration 90 nM)
Summary of the method: as §1

[9] = system: RARa homodimer (NR concentration 270 nM)
Summary of the method: as §1

[10] = system: RARb:RXRa (NR concentration 270 nM, RXRa partner concentration 90 nM)
Summary of the method: as §1

[11] = system: RARb homodimer (NR concentration 270 nM)
Summary of the method: as §1

[12] = system: RARg:RXRa (NR concentration 270 nM, RXRa partner concentration 90 nM)
Summary of the method: as §1

[13] = system: RARg homodimer (NR concentration 270 nM)
Summary of the method: as §1

[14] = system: RXRa DBDmut IVT, anti-RXR (DBD mutation: RXRa K156A/R161A, NR concentration 90 nM)
Summary of the method: as §1

[15] = system: RXRa homodimer (NR concentration 180 nM)
Summary of the method: as §1

[16] = system: THRa:RXRa (NR concentration 90 nM, RXRa partner concentration 90 nM)
Summary of the method: as §1

[17] = system: THRa homodimer (NR concentration 90 nM)
Summary of the method: as §1

[18] = system: VDR homodimer (NR concentration 270 nM)
Summary of the method: as §1

Row | Sequence | PBM binding z-score [1] | PBM binding z-score [2] | PBM binding z-score [3] | PBM binding z-score [4] | PBM binding z-score [5] | PBM binding z-score [6] | PBM binding z-score [7] | PBM binding z-score [8] | PBM binding z-score [9] | PBM binding z-score [10] | PBM binding z-score [11] | PBM binding z-score [12] | PBM binding z-score [13] | PBM binding z-score [14] | PBM binding z-score [15] | PBM binding z-score [16] | PBM binding z-score [17] | PBM binding z-score [18]
1 | TGTCAAATTTCAAAGGTAACGTAAGTATCCACAC | -0.296 | 1.37 | 1 | 1.11 | 0.532 | 0.473 | 0.33 | 0.98 | 0.848 | 1.04 | 0.519 | 0.768 | 0.628 | -0.231 | 0.652 | 1.27 | -0.123 | -0.127
2 | CCAGACAGGTGATAGGTAACTCAGTCTGGTACGC | 0.575 | 0.559 | -0.871 | 0.0703 | 0.624 | -0.293 | -0.225 | 0.152 | 0.246 | 0.0928 | 0.0377 | 0.156 | 0.068 | -0.237 | 0.368 | -0.116 | -0.179 | -0.505
3 | CGTCCAAGGTCAATGCTACGTCAGTGAAAGCATT | 3.21 | 3.16 | 1.41 | -0.403 | 2.71 | 3.7 | 0.586 | 3.85 | 0.867 | 4.96 | 4.04 | 5.67 | 6.18 | 3.58 | 4.83 | 3.53 | 1.75 | 2.18
4 | TCTTGTAGATCAATAGAGGTTAAGCAAGTGCGCT | 1.66 | 1.19 | 0.792 | -0.371 | 0.43 | 3.72 | 0.269 | 1.89 | 0.018 | 0.837 | 1.25 | 0.719 | 0.343 | 0.564 | 1.32 | 2.68 | -0.555 | 0.376
5 | GGACCGAGGGCATTCGAGTTGATAGCATGGCGAT | 0.308 | 0.267 | -0.812 | -0.98 | -0.223 | 4.17 | 1.3 | 0.835 | -0.77 | 1.88 | 0.78 | 1.2 | 1.14 | 2.61 | 0.753 | 3.46 | -0.46 | 3.18
6 | TTACCCAGGTGAAGGTCGTTGATCCCTCTGTAGA | 1.24 | 2.58 | -0.304 | -0.0545 | 0.499 | 1.12 | 0.0205 | 1.6 | -1.08 | 1.23 | 1.33 | 0.65 | 0.626 | -0.428 | 1.31 | 1.91 | 0.888 | 1.26
7 | TCTTGTAGATCACCAGGAGGTTAAGAAAGATCGA | 1.92 | 1.27 | 0.392 | 0.634 | -0.00402 | 0.915 | -0.00438 | 1.15 | -0.698 | 0.672 | 0.751 | 1.15 | 0.275 | 0.396 | 1.14 | 1.01 | -0.466 | 0.109
8 | AGTCAAAGTTCAGGACGAGGAAACGTAAAGCACG | -0.351 | 1.46 | 0.63 | 0.55 | 1.71 | 2.42 | 0.845 | 2.26 | -0.0138 | 4.25 | 2.85 | 4.29 | 4.75 | 2.81 | 3.17 | 2.42 | 0.288 | 1.64
9 | CGAACTAGGTCAAGCACAGTGAATCTCCGCACGC | 8.33 | 8.4 | 5.79 | 3.74 | 2.82 | 1.18 | -0.61 | 2.31 | 0.512 | 3.98 | 2.96 | 4.27 | 4.61 | 1.82 | 2.84 | 2.72 | 1.27 | 0.357
10 | TCTACTAGTTGATTAGGGCAACCGAAACAGCGGA | 1.59 | 1.11 | -0.0224 | -0.068 | -0.343 | 0.00114 | -0.203 | 0.226 | -0.458 | 0.694 | 0.379 | 0.164 | 0.225 | 0.346 | 0.0714 | 0.604 | -0.104 | -0.302
11 | CAAACTAGGTCAAGAGGACAAAGTCCGCTTCCCG | 8.17 | 8.27 | 2.16 | 2.91 | 1.84 | 1.37 | 0.291 | 2.12 | 0.947 | 4.37 | 3.78 | 4.36 | 5.19 | 1.45 | 2.74 | 3 | 1.29 | 0.916
12 | TCTAGTTGGTCAAAGGTAACACACTCGAAATGCG | 3.54 | 3.93 | 1.52 | 1.17 | 2.03 | 1.34 | 0.784 | 1.93 | 1.72 | 1.86 | 1.51 | 1.97 | 1.45 | 1.33 | 2.42 | 1.46 | 0.935 | 0.995
13 | CCAGACAGGTGAGAATGTAACTCAGCCTCGATTA | 0.965 | 0.029 | -1.25 | 0.0266 | 0.565 | -0.276 | 0.0874 | -0.141 | 1.11 | 0.234 | -0.0133 | 0.273 | 0.342 | 0.0123 | 0.179 | -0.103 | -0.12 | -0.0924
14 | GCTAGCAGGCCATTTGGGTCACTCACTGACGGGC | 2.26 | 2.51 | -1.21 | -1.1 | 0.122 | 0.354 | -0.0107 | 0.762 | -0.483 | 1.45 | 1.96 | 0.722 | 1.04 | 0.199 | 0.604 | 1.73 | 0.972 | 0.0479
15 | CATACAGGCTCAGCTAGGCCAGAGTAGGGACGGC | -0.65 | -0.492 | 0.0955 | -0.224 | 0.112 | -0.899 | -0.356 | -0.727 | -0.19 | -0.283 | -0.642 | -0.268 | 0.0433 | -0.877 | -0.366 | -0.349 | -0.416 | -0.751

From the supplement of paper PMC6555819
